In all, about 2,400 compounds went through this assay and about 1,400 (58%) were called active.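 How the source made its calls: active means inhibition of 30% or more at any tested dose; inconclusive means primary hits over the limit that were never retested; inactive means the rest.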 So high a share suggests a set chosen from earlier hits. This is one part of the list.
Assay: ADP Hunter readout inhibition without MgcRacGAP – biochemical, coupled enzyme counter-screen, artefact control for MgcRacGAP inhibitor project, dose response (AID 624351);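 further: signal is the ADP detection kit reading of free GDP without any GAP enzyme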;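 on inhibition: 0% = median positive control wells and 100% = median negative control wells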
Details: fluorescence, no MgcRacGAP; series mostly up to 80 µM

Row | Structure (SMILES) | IC50 | inhibition
1 | N#Cc1ccc(OCC(=O)Nc2ccc(N3CCCC3)cc2)cc1 | inactive | 
2 | O=C(Nc1ccc(C2=NCCN2)cc1)c1ccc(C(=O)Nc2ccc(C3=NCCN3)cc2)c([N+](=O)[O-])c1 | inactive | 
3 | Cc1c(N=C2NC(=O)/C(=C/c3ccc(O)cc3)S2)c(=O)n(-c2ccccc2)n1C | 72 µM (active) | 
4 | COc1cc(/C=C/C(=O)OCC(=O)NCc2ccc(F)cc2)ccc1O | 40 µM (active) | 
5 | COc1ccc2[nH]c3c(N4CCC(O)(c5cccc(C(F)(F)F)c5)CC4)ncnc3c2c1 | inactive | 
6 | O=C(CN1CCCCCC1)NCC1CCCO1 (configuration not stated) | inactive | 
7 | CN(C)c1cc2c3ccccc3n(C)c2cc1N | 13.4 µM (active) | 
8 | Oc1ccc(/C=N/NC(=S)Nc2cccnc2)c(O)c1 | 37.9 µM (active) | 
9 | CC(=O)Nc1ccc(OC(=O)Cc2ccc(Cl)cc2)cc1 | inactive | 
10 | OCC1CCCN(C(=S)Nc2ccc(Nc3ccccc3)cc2)C1 (configuration not stated) | 41.7 µM (active) | 
11 | Cc1cc(C(=O)NNC(=O)/C=C/c2ccco2)c(C)o1 | inactive | 
12 | NCC[C@H](O)C(=O)N[C@@H]1C[C@H](N)[C@@H](O[C@H]2O[C@H](CN)[C@@H](O)[C@H](O)[C@H]2O)[C@H](O)[C@H]1O[C@H]1O[C@H](CO)[C@@H](O)[C@H](N)[C@H]1O | inactive | 
13 | COc1ccc(NC2CCCN(C(=O)CCN3CCCO3)C2)cc1 (configuration not stated) | inactive | 
14 | CC(C)(C)N(NS(=O)(=O)c1ccc(F)cc1)c1ccccc1 | inactive | 
15 | COc1ccc(Br)cc1CN1CCN(Cc2c[nH]c3ccccc23)CC1 | inactive | 
16 | O=C(O)c1ccc(COc2ccccc2C=C2C(=O)c3ccccc3C2=O)cc1 | inactive | 
17 | O=C(COc1cccc2cccnc12)N/N=C/c1ccc(O)cc1 | 80 µM (active) | 
18 | COc1ccc(NC(=O)CNCc2cccs2)c(OC)c1 | inactive | 
19 | N#CCCN1CCN(CCC#N)c2ccccc21 | 20 µM (active) | 
20 | COCC(C)NCc1ccccc1C (configuration not stated) | inactive | 
21 | O=C(c1ccco1)N1CCN(Cc2cccc([N+](=O)[O-])c2)CC1 | inactive | 
22 | Oc1ccc2c(ccc3[nH]cnc32)c1 | 42.6 µM (active) | 
23 | CN=c1scc(C)n1/N=C/c1ccc(O)cc1O | 10.1 µM (active) | 
24 | CC(C(=O)NCC(=O)Nc1ccc(F)c(F)c1F)N1CCN(c2ccc(O)cc2)CC1 (configuration not stated) | 54.3 µM (active) | 

Row | Structure (SMILES) | IC50 | inhibition
25 | CC1NC(C)c2c(ccc3ccccc23)O1 (configuration not stated) | inactive | 
26 | CCCCc1nc2ccccc2c(NC(=O)CN2CCN(C)CC2)c1CCC | inactive | 
27 | COc1cc(/C=N/NC(=O)Cc2nnc(NC(=O)c3ccccc3)s2)ccc1O | inactive | 
28 | Oc1ccc(N=Nc2ccccc2)cc1 | 78.2 µM (active) | 
29 | COc1cccc(OC)c1OCCNC(C)(C)C | inactive | 
30 | Cc1ccc(C)c(OCCCCN2CCCCC2)c1 | inactive | 
31 | Cc1c(-c2ccccc2)sc(N)c1C(=O)N1CCOCC1 | 41.6 µM (active) | 
32 | COc1ccccc1/C=C1/C(=O)N(c2ccccc2)N=C1C | inactive | 
33 | COc1ccc(Br)cc1CN1CCN(C(=O)c2ccc(F)cc2)CC1 | inactive | 
34 | COc1ccc(NCCC#N)cc1 | 82.2 µM (active) | 
35 | COc1ccc2cc(OCC(=O)NNC(=O)Nc3ccc(F)cc3)ccc2c1 | 65.5 µM (active) | 
36 | CCc1ccc(CNc2ccc(N3CCN(C(C)=O)CC3)cc2)cc1 | 9.1 µM (active) | 
37 | COc1ccc(C)cc1NC(=O)C(NCC(O)c1ccccc1)c1ccccc1 (configuration not stated) | inactive | 
38 | Cc1ccc(NC(=O)CCNCc2ccco2)cc1S(=O)(=O)N(C)C | inactive | 
39 | CCCS(=O)(=O)N1CCN(C2CCC(C)CC2)CC1 (configuration not stated) | inactive | 
40 | O=C(Nc1nc(-c2ccncc2)cs1)C1COc2ccccc2O1 (configuration not stated) | inactive | 
41 | Nc1ccc(-c2nc3ccc(N)cc3s2)cc1 | 75.8 µM (active) | 
42 | Cc1ccc(-c2n[nH]c(=S)n2/N=C/c2ccc(C(=O)O)cc2)cc1 | 69.7 µM (active) | 
43 | COc1cc(/C=N/NC(=O)C(=O)NCC2CCCO2)ccc1O (configuration not stated) | 31.2 µM (active) | 
44 | CCc1ccc2nc3sc(C(=O)O)cc3cc2c1 | inactive | 
45 | O=C(c1ccccc1)c1coc2ccc(O)c(Cl)c12 | 77.5 µM (active) | 
46 | Cc1ccc(O)c(N=Cc2cc(Cc3ccccc3)cc([N+](=O)[O-])c2O)c1 | inactive | 
47 | COc1cc(C2NC(=O)C(C#N)=C(S)N2c2ccccc2)ccc1OC(C)C (configuration not stated) | inactive | 
48 | O=C(CN1CCN(c2ccc(O)cc2)CC1)NC(=O)NCc1ccco1 | 54.7 µM (active) | 

Row | Structure (SMILES) | IC50 | inhibition
49 | Cc1ccc(CNc2ccc(N3CCOCC3)cc2)s1 | 11.7 µM (active) | 
50 | O=c1[nH]c2ccccc2nc1/C=C/c1ccc(O)cc1 | 36.9 µM (active) | 
51 | Cc1ccc(O)c(N=Cc2sc3ccccc3c2Cl)c1 | 39.7 µM (active) | 
52 | O=[N+]([O-])c1cccc(CN2CCN(Cc3ccco3)CC2)c1 | inactive | 
53 | COC(=O)c1ccc2c(c1)C(C)(C)C(/C=C/c1ccc(OC)c(OC)c1OC)=[N+]2C | inactive | 
54 | Clc1ccc(OCCOCCNCc2ccccc2)cc1Cl | inactive | 
55 | COc1cc2cc(NC(C)=O)cc(NCc3ccccc3)c2cc1OC | 61 µM (active) | 
56 | C#CCOCCOCCOCCNc1nc(N2CCN(C(=O)CCCCCCCCCCNC(=O)[C@@H](CCSC)n3cc(CCO)nn3)CC2)nc(N2CCN(C(=O)CCCCCCCCCCNC(=O)[C@H](CO)n3cc(CCCCCN)nn3)CC2)n1 | inactive | 
57 | Cc1ccnc(Nc2nc(-c3ccc(O)c(O)c3)cs2)c1 | 61 µM (active) | 
58 | CCOc1cc(CNc2ccc3[nH]c(=O)[nH]c3c2)ccc1OCC(=O)NC(C)(C)C | 67.7 µM (active) | 
59 | COc1ccccc1CNCC(=O)Nc1ccccc1-n1cccc1 | inactive | 
60 | COc1ccc2c3c(cccc13)N(C)N=C2C |  | 1.94% [at 40 µM] (inactive)
61 | CCOc1cc(/C=N/NC(=O)c2ccc(NC(=O)C3CC3)cc2)ccc1O | 83.2 µM (active) | 
62 | CCOCCCNC(=S)N1CCN(Cc2ccc3c(c2)OCO3)CC1 | inactive | 
63 | O=C1C(Cl)=C(NCCc2ccccc2)C(=O)c2ccccc21 | inactive | 
64 | COc1cc(/C=N/n2nnnc2N)ccc1O | 18.4 µM (active) | 
65 | CCCN(CCC)CCCNC(=S)Nc1ccc2nc(N3CCCC3)cc(C)c2c1 | inactive | 
66 | O=c1c2ccccc2n2c(=S)[nH]nc2n1-c1ccccc1 | 20.6 µM (active) | 
67 | COc1ccc(-c2cnnc(N/N=C/c3ccc(O)c(O)c3)n2)cc1 | 73.9 µM (active) | 
68 | O=C1NC2c3c(I)sc(I)c3C(=O)C2O1 (configuration not stated) | inactive | 
69 | O=C(CSc1nnc(C2CC2)n1C1CC1)N1CCN(c2ccc(O)cc2)CC1 | 45.6 µM (active) | 
70 | CSc1nc(C)c2c(n1)N(c1ccc(O)cc1)CC2 | 16.2 µM (active) | 
71 | C[n+]1c(-c2ccc(C=NNC(=O)c3ccc(C(=O)NN=Cc4ccc(-c5cn6ccccc6[n+]5C)cc4)cc3)cc2)cn2ccccc21 | inactive | 
72 | COc1cc(/C=N/NC(=O)C(C)Nc2n[nH]c(=O)[nH]c2=O)ccc1O (configuration not stated) | 69.5 µM (active) | 
